Measured values reported in ChEMBL document CHEMBL3988442, “University of Dundee, Small-Polar-MMV Screening Library” (2021).
Among all 48,000 compounds or so, about 13,000 (27%) showed an effect of 50% or more. The list shows a part of the results.

test system: Wolbachia pipientis; test: Anti-Wolbachia Cell-Based Screen; format: functional; design: scale not given: in the data most compounds retested in dose-response had high values; details: 5 µM

SMILES | Percent Effect [%]
CN(C)C(=O)COCC1C[C@@H]2OCCN(Cc3ccco3)[C@H]2C1 (stereo partly drawn) | -1.169
Cc1cn2c(n1)CCC(NS(=O)(=O)c1sc(C)nc1C)C2 (stereo not drawn) | -17.67
N#Cc1cccc(N2CCOCC3(CCCN(C(=O)NC4CC4)C3)C2)c1 (stereo not drawn) | 10.86
CC(C)(C)OC(=O)NCC1CCCCN1Cc1cccc(C(N)=O)c1 (stereo not drawn) | -2.516
O=C(O)c1ccccc1-c1ccc(CN2CCC(CO)C2)cc1 (stereo not drawn) | 100.7
Cn1ccc(C(=O)N2CCC(Cc3cccc4cccnc34)C2)n1 (stereo not drawn) | -6.832
COCCN(Cc1sccc1C)C(=O)C1CCN(C(C)C)CC1 | 1.745
Cc1nc(C)n(CCCn2ccnc2-c2cc3n(n2)CCCNC3)n1 | 0.4256
COCCC(=O)N1CCc2cc(Cl)cc(Cl)c2C1 | -13.08
COc1cccc(CNC(C)c2ccc(-n3ccnc3)cc2)c1O (stereo not drawn) | 3.228
CCn1nccc1CN(C)c1[nH]cnc2nc(C)nc1-2 | 80.56
O=C(O)CSc1nnc(-c2cn[nH]c2)n1-c1ccccc1C(F)(F)F | -22.33
Cc1nc(CNCc2cccc(OC34CCCN(CC3)C4)c2)n[nH]1 (stereo not drawn) | 113.3
COc1ccccc1CC(C)(C)NC(=O)CNS(C)(=O)=O | -9.621
COc1ccc(S(=O)(=O)NC(=O)c2cscn2)cc1C | -8.824
CN1C(=O)CC(N(C)Cc2nc3ccccc3c(=O)[nH]2)C1=O (stereo not drawn) | -8.963
CSc1ccc(CNC2CCN(CCc3ccncc3)CC2)cc1 | -23.46
COc1ccc(C2CCCN2c2ccnc(C)c2Cl)c(OC)c1 (stereo not drawn) | -16.05
O=c1[nH]nc2c(S(=O)(=O)N3CCCC3)cccn12 | 132.4
O=C(c1cnccn1)N1C[C@@H]2CC[C@H](C1)N(C(=O)Cc1ccsc1)C2 | 0.9084
CN1CCN(CC2CC2)C(=O)c2cnc(N3CC[C@@H](O)C3)nc21 | -2.603
COCC(=O)N1CCc2nc(C(=O)Nc3cccnc3)sc2CC1 | 1.921
CC(C)n1cnc2c1C(C(=O)N(C)C)N(Cc1ccccc1)CC2.O=C(O)C(F)(F)F (stereo not drawn) | -8.577
CC(=O)Nc1ccc2c(c1)nc1n2[C@@H](CNCc2ccccc2)COC1 | -2.529
Cc1ccc(C(CNC(=O)Cc2nc3ncccn3n2)N(C)C)cc1 (stereo not drawn) | -10.58
O=C(c1ccccn1)N1CC(S(=O)(=O)c2ccc(Cl)cc2)C1 | 113.3

SMILES | Percent Effect [%]
c1cnn(C2CN(c3nc(-c4ccncc4)nc4c3CCC4)C2)c1 | -0.2642
COCCN(Cc1ccc(C)cc1)Cc1nccn1C | 5.615
COCC(=O)N1C[C@@H]2COC[C@]2(COC)C1 | -5.007
CCC(CC)NC(=O)c1cncc(Br)c1 | 15.73
COc1ccc(C(C#N)NC(=O)CC2=CCCCC2)c(OC)c1 (stereo not drawn) | -6.467
COCCN1CCC(CNc2nccc(-c3cnn(C)c3)n2)CC1 | 12.08
COc1cc(Cl)ccc1CNC(=O)N(C)C(C)CS(C)(=O)=O (stereo not drawn) | 2.125
O=C(c1ccc2c(c1)CCO2)N1CCN(c2ccc(Cl)cn2)CC1 | 6.232
CN(Cc1ccncc1)C1COC2(CCN(Cc3cccs3)CC2)C1.O=C(O)C(F)(F)F.O=C(O)C(F)(F)F.O=C(O)C(F)(F)F (stereo not drawn) | 100.2
O=C(NCC1CC1)C1CN(C(=O)c2cnccn2)CC12CCOCC2 (stereo not drawn) | -1.801
CCN(Cc1cccc2c1OCO2)C(=O)Nc1cn[nH]c1 | 109.5
CC(C)c1nnc2n1CCN(C(=O)CN(C)Cc1ccccc1)C2 | 95.98
CN(C)C(=O)CN1CCO[C@H]2CN(Cc3ccoc3)C[C@H]21 | 95.5
CC(=O)NCCc1nc(C(C)C)nn1-c1ccncc1C | -7.062
Cn1nc2c(cc1=O)CN(Cc1nc(C3CC3)no1)CC2 | 27.59
O=C(N[C@H]1CCCC[C@@H]1O)c1ccc(-c2nc3ccccc3[nH]2)cc1 | 104
Cc1nc(C)n(CC2CCCCN2CC(=O)NC2CCOCC2)n1 (stereo not drawn) | -3.575
COc1ccccc1CNC(=O)C(C)N1CC(n2nc(C)cc2C)C1 (stereo not drawn) | -6.868
CN(Cc1cscn1)C1CCCN(Cc2noc(C3CC3)n2)C1 (stereo not drawn) | 3.354
CN(C)CCn1c2c(ccc1=O)CCN(Cc1cnn(C)c1)CC2.O=C(O)C(F)(F)F.O=C(O)C(F)(F)F | 120.7
CC(C)(C)CC(=O)Nc1ccccc1SCC(N)=O | 103.7
CC(C)[C@@H]1CN(S(=O)(=O)Cc2ccccc2)C[C@H]1C(=O)O | 3.081
Cc1ncsc1CN1CC(C)(C2CC2)CC1=O (stereo not drawn) | -4.839
COc1ccccc1C(C)Nc1ncc(C(N)=O)cc1Cl (stereo not drawn) | 2.47
CC(C)c1ncc(CN2C[C@@H](CN3CCC(O)CC3)[C@@H](CO)C2)cn1 | -17.14
CN(Cc1ccncc1)C1CC2(CCN(c3ncccn3)CC2)C1.O=C(O)C(F)(F)F.O=C(O)C(F)(F)F.O=C(O)C(F)(F)F | -4.65

SMILES | Percent Effect [%]
Cc1ccsc1CN1C[C@@H]2COC[C@]2(CNC(=O)c2ccco2)C1.O=C(O)C(F)(F)F | -18.71
Cn1ccnc1CN1CCC2(CC1)CN(CC1CC1)C(=O)CO2 | -0.08379
O=C([C@H]1COC[C@H]2CN(Cc3ccco3)C[C@H]21)N1CCCO1 | -9.766
Cc1cnc(N2C[C@H]3C[C@H](C(=O)N(C)C)[C@@H](C2)O3)nc1 | -7.121
CN(CC(=O)N1CCCCC1c1nccs1)C1CC1 (stereo not drawn) | 114.2
COc1ccccc1CN1CC(OC)CN(C(=O)CC(C)C)CC1=O (stereo not drawn) | 106.9
c1ccc(CCN2CCN(C3CCOC4(CCOCC4)C3)CC2)cc1 (stereo not drawn) | 96.21
c1cc(C2CCN(c3cnccn3)CC2)ccn1 | 108.9
O=C1CCC2(CCN(c3cccc(C(F)(F)F)n3)CC2)CN1CCO | 4.395
CC(=O)c1c(C)nn(CC(=O)N2Cc3cnc(CC(C)C)nc3C2)c1C | -0.1145
Cc1cc(C)n(CC2CN(CC(=O)N3CCC3)CCO2)n1 (stereo not drawn) | 107.3
CCCc1cc(CN(C)C2CC(C)(C)NC(C)(C)C2)n[nH]1 | -6.342
COc1ccc(CC(=O)N2CCCC2Cn2cccn2)cc1F (stereo not drawn) | 2.407
CC(C)[C@H]1CN(c2ccncc2)C[C@@H]1NS(=O)(=O)N(C)C | 113.1
COc1cc(C)sc1C(=O)NCCC(=O)N(C)Cc1ccccc1 | -13.22
COc1ccc(-n2ccc(C(=O)NCCN3CCCCCC3)n2)cc1 | 92.28
CC(C)=CCN1C[C@H]2CC[C@@H]1CN(C(=O)CCc1n[nH]c(C)n1)C2 | -19.43
O=C(Nc1ccc(F)cc1)C1CNCCN1C(=O)CC1CCCCC1 (stereo not drawn) | -14.62
Cc1cc(C)n(C2CCCN(C(=O)c3ccnc(N(C)C)c3)C2)n1 (stereo not drawn) | -18.09
CCC(NC1Cc2ccccc2C1)c1ccc(S(C)(=O)=O)cc1 (stereo not drawn) | 106.7
CC(=O)N1N=C(c2ccccc2)OC1C(=O)NCCC1=CCCCC1 (stereo not drawn) | -1.689
COc1ccc(CN2CCn3cc(Cn4cccn4)nc3C2)cc1.O=C(O)C(F)(F)F | -6.787
CCOc1ccc(-c2ccnc(C)n2)cc1C(=O)O | -6.535
COCC(=O)Nc1ccnc(OCCN(C)C)c1 | 5.238
CN1CCN(c2cnn(Cc3ccc(S(C)(=O)=O)cc3)c(=O)c2)CC1 | 4.016
CCN(C)Cc1cccc(CNC(=O)CSCc2ccncc2)c1 | 124.3

SMILES | Percent Effect [%]
CN1C(=O)CCCC12CCCN(C(=O)c1cccc(C(F)(F)F)c1)C2 (stereo not drawn) | 112.4
CNS(=O)(=O)c1cccc(CNCc2ccsc2)c1 | 4.811
O=C(c1cc(Cl)cc(Cl)c1)N1CCN(c2nccs2)CC1 | -10.96
O=C(NCC(Cc1cccc(F)c1)n1cccc1)C1CC1 (stereo not drawn) | 6.756
CC(c1cc(F)ccc1F)N(C)CCS(=O)(=O)CCC(N)=O (stereo not drawn) | -2.852
COc1cc2c(nn1)CCN(Cc1nnc(Cc3ccccc3)o1)C2 | 16.22
Clc1ccc(-c2c[nH]c([C@@H]3COCCN3)n2)cc1 | -8.999
COc1ccc(CNC[C@H]2COCc3nc4cc(F)ccc4n32)cn1 | 2.56
O=C1OCCCN1Cc1nc(-c2ccc(N3CCCCC3)cc2)no1 | -4.946
CCn1ncc(S(=O)(=O)N[C@@H]2CC[C@@H](n3ccnc3C)[C@@H]2O)c1C | 115.7
Cn1nccc1-c1nnn2c1COCC(CNCC1CC1)C2.O=C(O)C(F)(F)F.O=C(O)C(F)(F)F (stereo not drawn) | 95.94
Cc1cc(CNC(=O)N2CCc3ccccc32)on1 | 8.57
Cc1noc(-c2ccc(N(C)Cc3nccs3)nc2)n1 | -5.626
CC(=O)N1CCN([C@@H]2CN(C(=O)c3ccccc3)C[C@H]2O)CC1 | 163.7
OCc1ccc(-c2nccn2CCC2=CCCCC2)o1 | -8.705
CN(C)C(=O)N1CC2(CCN(S(=O)(=O)C3CC3)CC2)c2ccccc21 | -5.03
NC(=O)C(NCCc1ccc(Cl)s1)c1ccccc1 (stereo not drawn) | 0.1259
CN(Cc1ccon1)C1CCN(c2cccc(-c3cscn3)c2)CC1 | -11.17
Cc1cc(S(=O)(=O)Nc2onc(C)c2C)c(C)s1 | -1.825
Cc1noc(C)c1CN1CCN(Cc2nc(C3CC3)no2)CC1 | -14.96
Cl.N#Cc1cnc2ccccc2c1N1CCN(CCC(=O)O)CC1 | -4.307
COc1ccc(CC(=O)NCCNS(=O)(=O)c2ccc(C)cc2)cc1 | 90.25
O=C1CN(Cc2cn(C3CCN(C4CSCCSC4)CC3)nn2)CCN1 | 9.418
c1cncc(CN(CCCn2ccnc2)CC2CCOC2)c1 (stereo not drawn) | 114.4
CC(C)n1ccnc1CN1C(=O)OC[C@@H]1c1ccccc1 | 11.77
